Inconclusive results are not listed. Values without a mark were called inactive. Active and inactive are the calls of the source. The call rests on the fitted dose curve; in most records, active means well fitted cell-killing curve with a large enough effect in the repeat runs; inconclusive means weak or mixed curves, or effect the other way; inactive means no such curve, though single readings can be large or run the other way.
Assay: qHTS assay to identify small molecule antagonists of the vitamin D receptor (VDR) signaling pathway - cell viability counter screen (AID 743225); further: nearly all actives have a fitted effect of over 50% in size
Conditions: VDR-bla HEK293T viability, CellTiter-Glo luminescence, 16 h; series mostly up to 61 µM; viability change, negative = cytotoxic: at the top concentration
Excerpt: U.S. Tox21 Program National Center for Advancing Translational Sciences [NCATS] NIH Chemical Genomics Center [NCGC] U.S. Environmental Protection Agency [EPA] National Institutes of Environmental Health Sciences [NIEHS] National Toxicology Program [NTP] U.S. Food and Drug Administration [FDA] Tox21 Assay Overview: The vitamin D receptor (VDR), a member of nuclear hormone receptor superfamily, plays a critical role in calcium homeostasis and bone metabolism. It is also involved in cell differentiation and growth, and thrombogenicity. To identify the compounds that inhibit VDR signaling, the VDR-UAS-bla HEK 293T cell line (Invitrogen, Carlsbad, CA, USA) containing a beta-lactamase reporter gene under the control of an upstream activator sequence (UAS) was used to screen the Tox21 10K compound library. The cytotoxicity of the Tox21 compound library against the VDR-bla cell line was tested in parallel by measuring the cell viability using CellTiter-Glo assay (Promega, Madison, WI) in the same wells.
Tox21 Assay Protocol Summary: VDR-bla cells were dispensed at 2,000 cells/5 uL of assay medium per well into black wall/clear-bottom 1536-well plates using a Multidrop Combi (Thermo Fisher Scientific, Waltham, MA) dispenser. After the assay plates were incubated at a 37C and 5% CO2 for 4 h, 23 nL of compounds dissolved in DMSO, positive controls or DMSO only was transferred to the assay plate by a Pintool station (Kalypsys, San Diego, CA), followed by addition of 1 uL of 1-alpha, 25-Dihydroxy Vitamin D3 (3 nM, final concentration in the wells) using a Bioraptr Flying Reagent Dispenser (FRD) workstation (Beckman Coulter, Indianapolis, IN). The plates were incubated at 37C and 5% CO2 for 16 h, and then 1 uL of LiveBLAzerTM B/G FRET substrate was added using a Bioraptr FRD. The plates were incubated at room temperature for 2 h and fluorescence intensity was measured by an Envision plate reader (PerkinElmer, Shelton, CT). For cell viability readout that measures cytotoxicity, 3 ul/well of CellTiter-Glo reagent was added into the assay plates using a Bioraptr FRD. After 30 min incubation at room temperature, the luminescence intensity in the plates was measured using a ViewLux plate reader (PerkinElmer).
On the % scale 0 is the no-effect control and ±100 the full control effect; potency means the concentration at half of the fitted maximal effect.

Compound | viability change, negative = cytotoxic | Potency
C=C(C#N)CCC#N | 10.6% | 
O=Cc1ccc2c(c1)OCO2 | -0.17% | 
O=Cc1ccc(Cl)cc1Cl | -5.79% [at 78.8 µM] | 
O=C(O)C(F)(F)C(F)(F)C(F)(F)C(F)(F)C(F)(F)C(F)(F)C(F)(F)C(F)(F)C(F)(F)C(F)(F)F | 6.06% | 
Cn1sc(Cl)cc1=O | 2.31% | 
CC(=O)[C@H]1CC[C@H]2[C@@H]3CC[C@H]4C[C@](C)(O)CC[C@]4(C)[C@H]3CC[C@]12C | 0.0112% | 
Cc1ccc(N)cc1C | 19.3% [at 78.8 µM] | 
CCOC(=O)COc1cc(-c2nn(C)c(OC(F)F)c2Cl)c(F)cc1Cl | 8.3% | 
O=S1(=O)OC(c2cc(Br)c(O)c(Br)c2)(c2cc(Br)c(O)c(Br)c2)c2ccccc21 | -4.43% | 
O=S1OC[C@@H]2[C@H](CO1)[C@]1(Cl)C(Cl)=C(Cl)[C@@]2(Cl)C1(Cl)Cl (stereo not given in full) | -12.2% | 
CCCCCCCCCC(=O)O[C@H]1CC[C@H]2[C@@H]3CCC4=CC(=O)CC[C@@H]4[C@H]3CC[C@]12C | 6.34% | 
O=C(O)CC(Cl)C(=O)O (stereo not given) | -0.804% [at 78.8 µM] | 
O=C(Nc1ccccc1)Nc1cnns1 | 3.1% | 
O=S(=O)(Cl)c1ccccc1 | 13.4% [at 78.8 µM] | 
CN1[C@@H]2CC[C@H]1CC(OC(=O)c1cc(Cl)cc(Cl)c1)C2 (stereo not given in full) | -26.3% | 
CN1C(=O)NC(=O)C(C)(C2=CCCCC2)C1=O (stereo not given) | 4.71% | 
O=C(CBr)Nc1ccc(Cl)cc1C(=O)c1ccccc1F | 7.84% | 
Clc1cc(Cl)c(Cl)c(Cl)c1 | 7.92% | 
CCOP(O)OCC | 15.2% | 
CC(C)(C)C(O)C(Oc1ccc(Cl)cc1)n1cncn1 (stereo not given) | -2.89% | 

Compound | viability change, negative = cytotoxic | Potency
CCCCCC[N+](=O)[O-] | -10.4% [at 78.8 µM] | 
N#CCc1ccccc1 | -23.8% [at 78.8 µM] | 
Cc1ccccc1CCl | 6.38% | 
CCCN(CC1CC1)c1c([N+](=O)[O-])cc(C(F)(F)F)cc1[N+](=O)[O-] | -2.13% | 
ClCc1ccccc1 | -5.42% | 
O=C(O)C1(c2ccc3c(c2)OC[C@H](Cc2ccc(-c4ccccc4)cc2)[C@H]3O)CCCC1 |  | 49 µM (active)
C(=NC1CCCCC1)=NC1CCCCC1 | 5.69% [at 78.8 µM] | 
COC(N)=O | 0.205% | 
CCC(Br)(CC)C(=O)NC(N)=O | -0.826% | 
COC(=O)c1cncn1C(C)c1ccccc1 (stereo not given) | 0.0492% | 
CO[C@@H]1[C@H](OC(=O)NC(=O)CCl)CC[C@]2(CO2)[C@H]1[C@@]1(C)O[C@@H]1CC=C(C)C | 4.39% [at 28.5 µM] | 
Cc1ccc(-c2c(Cl)nc(C#N)n2S(=O)(=O)N(C)C)cc1 | 1.32% | 
COc1cc(Cl)c(OC)cc1Cl | 1.66% | 
CCC(COC(=O)c1cc(OC)c(OC)c(OC)c1)(c1ccccc1)N(C)C (stereo not given) | 1.15% | 
N#C/C(N)=C(/N)C#N | 0.704% | 
CC(Cl)Cl | -8.77% | 
[CH3][Sn]([CH3])([Cl])[Cl] |  | inactive
CCCN(CCCl)c1c([N+](=O)[O-])cc(C(F)(F)F)cc1[N+](=O)[O-] | -4.16% | 
CC(C)N(CCC(C(N)=O)(c1ccccc1)c1ccccn1)C(C)C (stereo not given) | -3.47% | 
Cc1ccc2ccccc2c1 | 2.47% | 

— PubChem BioAssay (Tox21)
